27 compounds from PubChem BioAssay (NCATS) can be followed below.

A short description of assay [1]: qHTS drug screen for cell cycle checkpoint inhibitors in PARPi-resistant BRCA-mutant ovarian cancer cell lines. (AID 1963452; calls by dose curve). The conditions noted are these: PEO1/OlaR viability, CellTiter-Glo luminescence, 96 h, stronger effect = lower value. The method, boiled down:
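PEO1, PEO4 and PEO1/OlaR ovarian cancer cells, 600 per well, exposed 96 h at 37C to a dilution series. Viability read by CellTiter-Glo luminescence, normalized to DMSO and empty wells; activity summarized as Z-AUC.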
A general note: In qHTS, concentration-response curves come from the screen itself.

Assay [2] in a line: qHTS profiling for inhibitors of Plasmodium falciparum proliferation (AID 504749). Also: nearly all actives have a fitted effect of over 60% in size. Also: potency is read from the fitted curve at half-maximal effect.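 As to activity, negative = inhibition: 0% = DMSO vehicle and full inhibition = artemisinin control.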 The conditions noted are these: P. falciparum in erythrocytes, SYBR Green DNA, 72 h, at 28.7 µM (top of the series). The method, boiled down:
(§1)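 Fluorescence of SYBR Green-bound parasite DNA, read at 485/535 nm, served as the growth measure. Infected erythrocytes were cultured with compound 72 h; artemisinin (0.29 uM) and DMSO wells defined the normalization range.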

The next assay concerns 3D7. Described as above. The conditions noted are these: P. falciparum in erythrocytes, SYBR Green DNA, 72 h; series mostly up to 28.7 µM. In outline: as §1
In another assay the test system is 7G8. Described as above. Particulars: P. falciparum in erythrocytes, SYBR Green DNA, 72 h; series mostly up to 28.7 µM. In outline: as §1
In a further assay the test system is AA1029. The assay is described as above. The conditions noted are these: P. falciparum in erythrocytes, SYBR Green DNA, 72 h; series mostly up to 28.7 µM. In outline:
as §1

A short description of assay [3]: qHTS Counterscreen for compound interference against the NCATS DSHEA and TCM libraries (AID 1919978). Also: % of control where 0% means no effect. The conditions noted are these: firefly luciferase detection reagent interference, luminescence. The method, boiled down:
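D-luciferin (1 uM final) or 100 mM potassium phosphate buffer alone was preincubated 15 min at RT with compounds (19.5 nM to 39.8 uM final). Luciferin detection reagent was then added and luminescence read after 30 min at RT.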

Assay [4] is described as follows: Dual reporter qHTS for agonist of Pregnane X Receptor (hPXR) against the NCATS DSHEA and TCM libraries: Fluorescence readout (AID 1920058). Also: 0% is about no effect. Particulars: PXR dual reporter cells; series mostly up to 40 µM. The method, boiled down: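 In this qHTS counter-read, reporter-bearing HepG2 cells in charcoal-stripped serum received substances for approximately 24 h before viability was assessed fluorometrically with CellTiter-Fluor.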

For assay [5], the target named is Nuclear receptor subfamily 1 group I member 2 (Homo sapiens) (UniProt O75469). As to the kind of experiment: Dual reporter qHTS for agonist of Pregnane X Receptor (hPXR) against the NCATS DSHEA and TCM libraries: Luminescence readout (AID 1920059). Also: 0% is about no effect. The conditions noted are these: hPXR dual reporter cells, luciferase luminescence agonist; series mostly up to 40 µM. The method, boiled down: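 hPXR-LucHepG2 cells in phenol red-free DMEM with 5% charcoal-stripped FBS, 2000 cells/well, attached 5 h, then exposed 24 h at 37C to compounds; rifampicin as positive agonist control (2.8 nM–92 uM). Luciferase luminescence read.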

The target is the same in assay [6]. As to the kind of experiment: Dual reporter qHTS for antagonist of Pregnane X Receptor (hPXR) against the NCATS DSHEA and TCM libraries: Luminescence Readout (AID 1920060).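 Also: HepG2 cells carrying hPXR luciferase reporter stimulated with rifampicin at 2 µM; 0% is about no effect.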 Particulars: hPXR dual reporter cells, luciferase luminescence, antagonist mode; series mostly up to 40 µM. In outline:
(§2)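 In antagonist mode, 2 uM rifampicin was added to hPXR-Luc HepG2 cells alongside test substances, incubated 24 h at 37 C; luminescence gave reporter activity, and CellTiter-Fluor fluorescence (405/540 nm) gave viability.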

Assay [7] is described as follows: Dual reporter qHTS for antagonist of Pregnane X Receptor (hPXR) against the NCATS DSHEA and TCM libraries: Fluorescence Readout (AID 1920061). Also: 0% is about no effect. Particulars: PXR dual reporter cells, antagonist mode; series mostly up to 40 µM. The method, boiled down: as §2
The mark [8] stands for this setting: measured here: PEO1 parental Z-AUC.

Results filed as inconclusive are left out. Activity calls are given as the source filed them. Unless noted, calls follow the shape of the dose curve; as a rule, active = well fitted curve in the direction sought with a large enough effect; inconclusive = small, poorly fitted or top-dose-only effect, or another doubt; inactive = no such curve, though single readings can be large; an effect the other way counts as inactive or inconclusive.

Sequence of Nuclear receptor subfamily 1 group I member 2 (Homo sapiens) (O75469 whole entry, looked up): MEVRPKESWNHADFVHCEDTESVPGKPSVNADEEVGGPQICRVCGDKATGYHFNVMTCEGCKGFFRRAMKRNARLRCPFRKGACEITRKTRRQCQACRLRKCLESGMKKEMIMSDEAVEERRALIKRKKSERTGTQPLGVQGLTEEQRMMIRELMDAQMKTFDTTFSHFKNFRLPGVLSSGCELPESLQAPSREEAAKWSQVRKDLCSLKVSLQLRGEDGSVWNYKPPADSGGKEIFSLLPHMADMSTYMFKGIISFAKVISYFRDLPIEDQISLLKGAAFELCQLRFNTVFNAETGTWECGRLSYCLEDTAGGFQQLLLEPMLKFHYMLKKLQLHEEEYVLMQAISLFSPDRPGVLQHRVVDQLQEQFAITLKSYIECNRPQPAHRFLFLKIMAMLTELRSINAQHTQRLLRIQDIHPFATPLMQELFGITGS

For `N=c1ccn2c(n1)O[C@H]1[C@H](O)[C@@H](CO)O[C@H]12`, the Z-AUC in assay [1] is -1.72 (inactive); in assay [1] (setting [8]), -1.24; in assay [1] (measured here: PEO4 Z-AUC) it was 0.152. Moreover, the activity, negative = inhibition in assay [2] (parasite line A) is 4.44% (inactive); in assay [2] (parasite line B), 4.16% (inactive). For the same compound, the Potency result with 3D7, in the assay on 7G8 and with AA1029 was “inactive” in each case.
As for `COc1cc(/C=C/C(=O)CC(=O)/C=C/c2ccc(O)c(OC)c2)ccc1O`, the Z-AUC was -0.374 (inactive) in assay [1], -0.396 in [1] (setting [8]) and -0.434 in assay [1] (measured here: PEO4 Z-AUC). Further, the results for the Potency in the assay on 3D7 and in the assay on 7G8 were 10 µM (active) and 11.2 µM (active), respectively.
As for `COc1cc(SC)ccc1C(=O)N1CCC(Cc2ccccc2)CC1`, the Z-AUC is 0.323 (inactive) in assay [1], 1.42 in assay [1] (setting [8]) and 1.59 in [1] (measured here: PEO4 Z-AUC).
In the case of `N.N.O=C(O)C1(C(=O)O)CCC1.[Pt]`, the Z-AUC is 1.36 (inactive) in assay [1], 0.632 in assay [1] (setting [8]) and 0.869 in assay [1] (measured here: PEO4 Z-AUC).
Consider `O=C(O)[C@H](CC(=O)N1C[C@H]2CCCC[C@H]2C1)Cc1ccccc1`, for which the Z-AUC in assay [1] was -0.763 (inactive); in [1] (setting [8]) it was -0.735; in assay [1] (measured here: PEO4 Z-AUC) it was -0.83. In addition, the activity, negative = inhibition is 9.74% (inactive) in assay [2] (parasite line A) and 2.21% (inactive) in [2] (parasite line B). For the same compound, the Potency result with 3D7, with 7G8 and in the assay on AA1029 was “inactive” throughout.
Regarding `CCCCCCCCCCCCCCCCCC(=O)O`, the max response in [3] is 4.77% (inactive). For the same compound, the result in [4], in assay [5], in [6] and in assay [7] was inactive. Also, the values for the activity, negative = inhibition in [2] (parasite line A) and in [2] (parasite line B) were -10.1% (inactive) and -2.97% (inactive), respectively. The Potency result with 3D7, with 7G8 and with AA1029 was “inactive” throughout.
Turning to `C#C[C@]1(O)CC[C@H]2[C@@H]3CCc4cc(O)ccc4[C@H]3CC[C@@]21C`, the Z-AUC was -0.519 (inactive) in assay [1], 0.139 in assay [1] (setting [8]) and 0.344 in [1] (measured here: PEO4 Z-AUC). Moreover, the activity, negative = inhibition in [2] (parasite line A) is 17.5% (inactive); in [2] (parasite line B), 5.92% (inactive). Further, the Potency result in the assay with 3D7, in the assay on 7G8 and in the assay with AA1029 was “inactive” each time.
`O=C1NC(=O)/C(=C/c2ccc3nccnc3c2)S1`: the Z-AUC was 1.93 (inactive) in [1], 0.559 in assay [1] (setting [8]) and 0.611 in assay [1] (measured here: PEO4 Z-AUC).
As for `O=C1NC(=O)/C(=C/c2ccc(-c3ccc(F)cc3O)o2)S1`, the Z-AUC in assay [1] was -1.15 (inactive); in assay [1] (setting [8]) it was -0.562; in assay [1] (measured here: PEO4 Z-AUC), -0.191.
As for `Oc1cc(O)cc(/C=C/c2ccc(O)c(O)c2)c1`, the Z-AUC in [1] is 1.52 (inactive); in assay [1] (setting [8]), 0.906; in assay [1] (measured here: PEO4 Z-AUC), 0.317.
`CC1(C)[C@@H](O)CC[C@]2(C)[C@H]3C(=O)C=C4[C@@H]5C[C@@](C)(C(=O)O)CC[C@]5(C)CC[C@@]4(C)[C@]3(C)CC[C@@H]12`: the Z-AUC in assay [1] is 0.796 (inactive); in assay [1] (setting [8]), 1.38; in assay [1] (measured here: PEO4 Z-AUC), 0.997. In addition, the figures for the activity, negative = inhibition in assay [2] (parasite line A) and in assay [2] (parasite line B) were -3.83% (inactive) and -0.325% (inactive), respectively. The Potency entry with 3D7, with 7G8 and in the assay on AA1029 was “inactive” in each case.
As to `C=CCc1cccc(/C=N/NC(=O)CN2CCN(Cc3ccccc3)CC2)c1O`, the Z-AUC in [1] is 0.78 (inactive); in assay [1] (setting [8]), 0.857; in [1] (measured here: PEO4 Z-AUC), 0.395.
With `CC(N)C(=O)OC(C)(C)Cc1ccc(Cl)cc1` (stereo unspecified), the activity, negative = inhibition was 3.68% (inactive) in [2] (parasite line A) and 0.818% (inactive) in assay [2] (parasite line B). In addition, the Potency result in the assay with 3D7 is “inactive”. Moreover, the Potency in the assay on 7G8 is 10 µM (active).
As for `O=C(Nc1ccc2c(c1)CCN(Cc1ncn[nH]1)C2)c1ccccc1-c1ccc(C(F)(F)F)cc1`, the Z-AUC is -0.0591 (inactive) in [1], -0.291 in [1] (setting [8]) and 0.47 in assay [1] (measured here: PEO4 Z-AUC).
The like results for `O=S(=O)(c1cccc2c(I)cccc12)N1CCCNCC1` were, in that order, -0.863 (inactive), -0.557 and -0.682.
In the case of `CCN1/C(=C/C(C)=O)Sc2ccc(OC)cc21`, the Z-AUC is 0.945 (inactive) in assay [1], 0.672 in assay [1] (setting [8]) and 0.802 in assay [1] (measured here: PEO4 Z-AUC).
As for `C[N+]1(C)C2CC(OC(=O)[C@H](CO)c3ccccc3)CC1C1OC12` (stereo partly specified), the results for the Z-AUC in assay [1], in [1] (setting [8]) and in [1] (measured here: PEO4 Z-AUC) were 1.57 (inactive), 1.91 and 2.01, respectively.
The like results for `CCOC(=O)N1CCN(/[N+]([O-])=N/Oc2ccc([N+](=O)[O-])cc2[N+](=O)[O-])CC1` were, in that order, 1.46 (inactive), 1.72 and 1.39.
The like results for `CN[C@H](CC(C)C)C(=O)N[C@H]1C(=O)N[C@@H](CC(N)=O)C(=O)N[C@H]2C(=O)N[C@H]3C(=O)N[C@H](C(=O)N[C@H](C(=O)O)c4cc(O)cc(O)c4-c4cc3ccc4O)[C@H](O)c3ccc(c(Cl)c3)Oc3cc2cc(c3O[C@@H]2O[C@H](CO)[C@@H](O)[C@H](O)[C@H]2O[C@H]2C[C@](C)(N)[C@H](O)[C@H](C)O2)Oc2ccc(cc2Cl)[C@H]1O` were, in that order, -0.534 (inactive), -0.325 and -1.21.
The like results for `CCNC(=O)[C@H]1O[C@@H](n2cnc3c(N)nc(NCCc4ccc(CCC(=O)O)cc4)nc32)[C@H](O)[C@@H]1O` were, in that order, 1.44 (inactive), 0.917 and 1.15.
As for `COc1ccc(/C=C/C(=O)Nc2ccccc2C(=O)O)cc1OC`, the Z-AUC in [1] is 1.02 (inactive); in [1] (setting [8]) it was 1.51; in assay [1] (measured here: PEO4 Z-AUC), 0.971. Also, the activity, negative = inhibition in assay [2] (parasite line A) was 3.65% (inactive); in assay [2] (parasite line B), -0.207% (inactive). The Potency result with 3D7 and in the assay with AA1029 was “inactive” in each case.
Regarding `CC[C@H]1OC(=O)[C@H](C)[C@@H](O[C@H]2C[C@@](C)(OC)[C@@H](O)[C@H](C)O2)[C@H](C)[C@@H](O[C@@H]2O[C@H](C)C[C@H](N(C)C)[C@H]2O)[C@](C)(O)C[C@@H](C)C(=O)[C@H](C)[C@@H](O)[C@]1(C)O`, the results for the Z-AUC in assay [1], in assay [1] (setting [8]) and in assay [1] (measured here: PEO4 Z-AUC) were 1.12 (inactive), 0.909 and 1.27, respectively.
Regarding `CCCC(=O)OC[C@@H](OC(=O)CCC)[C@@H](OC(=O)CCC)[C@H](Cn1c2nc(=O)[nH]c(=O)c-2nc2cc(C)c(C)cc21)OC(=O)CCC`, the activity, negative = inhibition in assay [2] (parasite line A) is -28.7% (inactive).
In the case of `COc1cc(CNC(=O)CCCC/C=C/C(C)C)ccc1O`, the Z-AUC in [1] is 1.64 (inactive); in [1] (setting [8]), 1.45; in assay [1] (measured here: PEO4 Z-AUC), 1.46. For the same compound, the figures for the activity, negative = inhibition in assay [2] (parasite line A) and in assay [2] (parasite line B) were -2.8% (inactive) and 8.8% (inactive), respectively. In addition, the Potency entry with 3D7, with 7G8 and in the assay with AA1029 was “inactive” each time.
With `C[S+](CC[C@H](N)C(=O)O)C[C@H]1O[C@@H](n2cnc3c(N)ncnc32)[C@H](O)[C@@H]1O` (stereo partly specified), the max response in [3] was -4.63% (inactive). Also, the call in assay [4], in assay [6] and in assay [7] was inactive. Besides, the Potency entry with 3D7 and with 7G8 was “inactive” each time.
Consider `O=C(/C=C/c1ccc(O)cc1)c1ccc(O)cc1O`, for which the Z-AUC in [1] is 0.396 (inactive); in assay [1] (setting [8]), 0.804; in assay [1] (measured here: PEO4 Z-AUC), 0.213.
For the compound `O=C(O)c1cc(O)c(O)c(O)c1`, the max response in assay [3] was -2.87% (inactive). The result in assay [4], in assay [5], in assay [6] and in [7] was inactive. The results for the activity, negative = inhibition in [2] (parasite line A) and in assay [2] (parasite line B) were -23.1% (inactive) and -29.8% (inactive), respectively. In the assay with AA1029, the Potency result is “inactive”.
